# Data from PubChem BioAssay AID633 (Emory University Molecular Libraries Screening Center, 2007).
# Screen size: about 86,000 compounds; about 1,100 (1.3%) were called active. The sample as a whole holds a higher share of actives than the screen did. A number with no mark means an inactive call.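 The calls were made as follows: active = compounds whose percent inhibition of the receptor-coactivator binding signal exceeds about 50% in the single-dose screen (limit read from the data); inactive = the rest.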
# Molecular target: Estrogen receptor beta (Homo sapiens) (UniProt Q92731)
# Assay: blockers of coactivator peptide binding to ERβ – biochemical, TR-FRET, ERβ LBD, SRC-1 peptide, primary screen (AID 633);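 also: 0% = receptor plus peptide wells without compound and 100% = peptide-only wells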
# Details: TR-FRET ER-beta LBD / SRC1-Cy5 peptide binding; at 25.6 µM; stronger effect = higher value; receptor agonist-loaded with 1 µM estradiol
# Sequence of Estrogen receptor beta (Homo sapiens) (Q92731 whole entry, looked up, the tested form may be a part): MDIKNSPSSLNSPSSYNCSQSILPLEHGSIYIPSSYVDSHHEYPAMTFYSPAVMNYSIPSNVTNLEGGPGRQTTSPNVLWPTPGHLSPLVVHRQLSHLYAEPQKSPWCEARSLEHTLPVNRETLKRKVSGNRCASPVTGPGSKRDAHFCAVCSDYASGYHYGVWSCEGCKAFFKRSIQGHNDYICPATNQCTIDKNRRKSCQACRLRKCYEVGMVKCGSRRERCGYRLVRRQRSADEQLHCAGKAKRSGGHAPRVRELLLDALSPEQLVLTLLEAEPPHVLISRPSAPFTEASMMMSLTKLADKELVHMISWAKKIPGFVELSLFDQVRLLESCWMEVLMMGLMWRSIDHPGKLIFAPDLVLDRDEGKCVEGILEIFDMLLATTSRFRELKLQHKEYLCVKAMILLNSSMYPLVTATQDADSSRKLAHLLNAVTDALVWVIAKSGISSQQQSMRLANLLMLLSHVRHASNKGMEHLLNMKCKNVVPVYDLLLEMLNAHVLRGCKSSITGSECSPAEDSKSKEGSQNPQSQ
row,SMILES,inhibition
1,CCN(CC)CC(=O)c1c[nH]c2ccc(OC)cc12,-8.33%
2,Cc1[nH]n(-c2cccc(Cl)c2)c(=O)c1/C=N/n1c(C)nc2ccccc2c1=O,-3.58%
3,N#Cc1c(NC(=O)CSc2nc3ccccc3c(=O)n2Cc2ccco2)sc2c1CCCC2,50.4% [fluorescence artefact?] (active)
4,CCOC(=O)c1sc(NC(=O)c2ccncc2)nc1C,-4.81%
5,Cc1cc2nc(SCCN3CCOCC3)[nH]c2cc1C,-13.7%
6,COc1ccc(NC(=O)CSc2nc(NS(=O)(=O)c3ccc(C)cc3)cc(=O)[nH]2)cc1,-6.84%
7,COCCCn1c(Cc2csc(Nc3cccc(Cl)c3)n2)nnc1SCC(=O)OC1CCCCC1,77.5% (active)
8,COc1cc(OC)c(C(=O)Nc2ccc(N(C)C)cc2)cc1OC,97.4% [fluorescence artefact?] (active)
9,CCCc1ccc(-c2csc(NC(=O)Cc3cccs3)n2)cc1,11.4%
10,Cc1ccc(Cc2cncc(O)c2)cc1S(=O)(=O)O,54.6% (active)
11,Cc1cccc(-n2c(N)cc(=O)nc2SC(C)C(=O)NC2CCCCC2)c1 (stereo unspecified),-5.73%
12,CCOC(=O)CSc1nc2sc3c(c2c(=O)[nH]1)CC(C)(C)OC3,-8.89%
13,CC(C)n1c(-c2cccs2)nc2ccccc21,-10.4%
14,COc1ccc(OC)c(Nc2nc(-c3ccc(O)c(O)c3)cs2)c1,67.8% [fluorescence artefact?] (active)
15,COC(=O)c1cnn2c(C(F)(F)F)cc(-c3ccco3)nc12,58.5% (active)
16,O=c1c2ccccc2nnn1CSc1nnnn1-c1ccccc1,-2.64%
17,Cc1nn(C)cc1CNC(=O)Nc1ccc(Cl)cc1,-6.02%
18,CS(=O)(=O)N(CC(=O)NCc1ccco1)c1ccc2c(c1)OCO2,44.3%
19,O=C(CCC(=O)c1cccs1)NCc1ccccc1,12.1%
20,O=C1CCCc2nn(-c3ccccc3)nc21,-7.98%
21,O=C(COC(=O)C12CC3CC(CC(C3)C1)C2)NCc1ccco1,13.8%

row,SMILES,inhibition
1,CCOc1cc(NC(=O)c2ccco2)c(OCC)cc1NC(=O)COc1ccccc1,48.5%
2,CCN(CC)CCn1c2ccc(Cl)cc2c2nc(C)sc21,-0.33%
3,COCCOCCn1cnc2ccccc21,-1.14%
4,N#CCSc1nc2ccccc2c(=O)n1-c1ccccc1,8.58%
5,Cc1cccc(C(=O)N2CCCN(C(=O)c3cccc(C)c3)CC2)c1,-0.48%
6,COc1ccc(Cl)cc1C(=O)Nc1ccc(N(C)C(C)=O)cc1,3.01%
7,CCCCOC(=O)Cn1c(=O)n(CC(=O)OCCCC)c2cc(C)ccc21,-3.48%
8,COc1ccccc1/C=C/C1=NC(=C\N(C)C)/C(=O)O1,1.45%
9,CC(C)c1nc2ccc(C(=O)O)cc2[nH]1,14.7%
10,CC(C)C(=O)NC(NC(=S)NC1CCS(=O)(=O)C1)C(Cl)(Cl)Cl (stereo unspecified),14.7%
11,CCNCc1cc2cc(C)ccc2[nH]c1=O,-8.3%
12,O=C(NCc1cccnc1)Nc1ccccc1F,-19.3%
13,Cc1ccc(NC(=S)NC(NC(=O)Cc2cccc3ccccc23)C(Cl)(Cl)Cl)cc1 (stereo unspecified),40.2%
14,CCOc1ccc(S(=O)(=O)Nc2ccc(S(=O)(=O)Nc3cc(OC)ccc3OC)cc2)cc1,-5.81%
15,CCCCOc1ccc(C(=O)NCc2ccncc2)cc1,0.29%
16,Cc1cc(O)cc(O)c1C(=O)Cc1cnn(-c2ccccc2)c1,-7.76%
17,CC(CO)N1CCS(=O)(=O)CC1 (stereo unspecified),-15%
18,CCOCN(C(=O)Cn1c(C(C)O)nc2ccccc21)c1c(C)cccc1CC (stereo unspecified),-15.2%
19,O=C(COc1ccc(S(=O)(=O)NCc2ccccc2)cc1)N1CCOCC1,-22.9%
20,CC(=O)C1=C(C)NC(=O)NC1c1cc(Br)ccc1OCC#N (stereo unspecified),-0.75%
21,Cc1cc2c(c(=O)n1Cc1ccco1)C(c1ccccc1)C(C#N)=C(N)O2 (stereo unspecified),-16.4%

row,SMILES,inhibition
1,Oc1c(C(c2ccccn2)N2CCOCC2)ccc2cccnc12 (stereo unspecified),78.2% [fluorescence artefact?] (active)
2,O=C(Cc1ccc(-n2c(=O)c3sccc3n(Cc3ccc(F)cc3)c2=O)cc1)NCc1ccco1,21.4%
3,CCOC(=O)N1CCN(C(=O)CSc2ccc(Cl)cc2)CC1,-0.13%
4,Cc1cc(N2CCN(S(=O)(=O)c3ccc(C)c(C)c3)CC2)c2ccccc2n1,3.59%
5,Cc1nc2ccc(C(=O)O)cc2[nH]1,56.8% (active)
6,COCCCn1c(SCC(=O)Nc2ccccc2)nnc1-c1ccncc1,1.64%
7,CCOc1cc2[nH]c(=S)n(CCN3CCCCC3C)c(=O)c2cc1OCC (stereo unspecified),-0.24%
8,Cc1cc(NC(=O)CSc2nc(C(C)C)nc3sc4c(c23)CCC(C)C4)no1 (stereo unspecified),-5.67%
9,O=C(COC(=O)CCC(=O)c1cccs1)NCc1ccco1,51.1% [fluorescence artefact?] (active)
10,COc1ccccc1-c1nc(C#N)c(N2CCC(C(N)=O)CC2)o1,-16.6%
11,CS(=O)(=O)c1ccc2c(c1)SC1=NC(=O)/C(=C/c3ccco3)C(=N)N12,79% [fluorescence artefact?] (active)
12,CC(C)CCSc1ncnc2c1oc1nc3c(cc12)COC(C)(C)C3,54.5% [fluorescence artefact?] (active)
13,COC(=O)c1ccc(CSc2ccc3nnc(-c4ccccc4)n3n2)o1,-3.95%
14,Cc1cc(=O)oc2cc(OCC3CC(c4ccccc4Cl)=NO3)ccc12 (stereo unspecified),-1.82%
15,CC(=O)NC1(c2cccc(F)c2)CCN(CC(=O)NC(C)C)CC1,-7.62%
16,ON=C1/C(=N\O)CC2(C/C1=N/O)OCCO2,60.3% (active)
17,c1ccc2c(-c3nn4nnnc4c4ccccc34)cccc2c1,-6.58%
18,COC(=O)C1=C(C(=O)c2ccc(C)cc2)C(c2ccccc2)n2nnnc2N1 (stereo unspecified),-1.03%
19,CCOC(=O)C1=C(C)NC(SC)=NC1c1ccccc1 (stereo unspecified),-3.63%
